# Experimental data reported in PubChem BioAssay (Tox21).
# Records with an inconclusive call do not appear. Unmarked numbers belong to inactive results. Calls come from the whole dose curve; as a rule, active = well fitted cell-killing curve with a large enough effect in the repeat runs; inconclusive = weak or mixed curves, or effect the other way; inactive = no such curve, though single readings can be large or run the other way.
# Assay: qHTS assay to identify small molecule antagonists of the sonic hedgehog signaling (Shh) pathway - cell viability counter screen (AID 1259367); note: nearly all actives have a fitted effect of over 55% in size
# Conditions: NIH/3T3 Gli1-Luc viability, CellTiter-Fluor, 24 h; series mostly up to 92.4 µM; viability change, negative = cytotoxic: at the top concentration
# Text: National Center for Advancing Translational Sciences [NCATS]
# NIH Chemical Genomics Center [NCGC]
# U.S. Environmental Protection Agency [EPA]
# National Institutes of Environmental Health Sciences [NIEHS]
# National Toxicology Program [NTP]
# U.S. Food and Drug Administration [FDA]
# The sonic hedgehog (Shh) pathway is essential for normal embryonic development. Dysregulation of the Shh pathway can cause severe developmental defects in organs. Therefore chemicals that interfere with the pathway are potential developmental toxicants. A cell line designated 3T3Gli1-Luc (DMB/OARSA/CFSAN/FDA, Laurel, MD), a NIH/3T3 derived clone containing stably integrated Gli1-Luc reporter is used to detect chemical interference of the Shh pathway, by changes in the expression of the firefly Luc gene under the control of the Gli1 transcriptional response element. This cell line was used to screen Tox21 libraries for identifying and prioritizing the potential developmental toxicants that interfere Shh pathway. Conditioned medium-stimulated mode was used to screen for chemicals inhibiting Shh signaling. The cytotoxicity of the compounds was tested in parallel by measuring the cell viability using CellTiter-Fluor assay system (Promega, Madison, WI) in the same wells.
# Tox21 Assay Protocol Summary:
# 3T3 Gli1-Luc cells were dispensed at 2,000 per well in 5uL of culture medium into white solid bottom 1536-well plates (Greiner Bio-One, Monroe, NC) using a Multidrop Combi (Thermo Scientific, Waltham, MA) dispenser. The assay plates were incubated at 37 C and 5% CO2 for 4hr, and then 23nL of compounds dissolved in DMSO and positive control were transferred using a Pintool station (Wako, San Diego, CA). The compound transfer was followed by the addition of 1ul conditioned medium or assay buffer using two separate tips of Flying Reagent Dispenser (FRD, Aurora Discovery, San Diego, CA). The assay plates were incubated at 37C and 5% CO2 for 24hr. For viability read, after 23hr of compound treatment, 1uL of CellTiter-Fluor reagent (Promega Corporation, Madison, WI) was added to each well of the assay plates using Flying Reagent Dispenser (FRD, Aurora Discovery, San Diego, CA) and incubated the assay plates at 37C for 1hr. The fluorescence signal was quantified using a ViewLux plate reader (Perkin Elmer, Shelton, CT).
# % is set by controls: 0 for no effect and ±100 for the full control effect.
row,Structure (SMILES),"viability change, negative = cytotoxic"
1,CCOC(=O)CC1(C)OCC(C)O1 (stereo not given),1.48%
2,CCCCC1CCC(O)CC1 (stereo not given),0.391%
3,OCC1(CO)COCOC1,-0.539%
4,CCC(=O)Oc1ccc2c(c1)CC[C@@H]1[C@@H]2CC[C@@]2(C)[C@H]1C[C@@H](OC(=O)CC)[C@@H]2OC(=O)CC,3.17% [at 42.5 µM]
5,CC1=C(C(=O)O)N2C(=O)[C@@H](NC(=O)[C@H](N)c3ccccc3)[C@H]2SC1,0.0475% [at 42.5 µM]
6,CCOc1ccccc1OCC1CNCCO1 (stereo not given),1.14% [at 42.5 µM]
7,CCCc1ccc(O)cc1,-1.91%
8,CC1(C)CC(OC(=O)CCCCCCCCC(=O)OC2CC(C)(C)NC(C)(C)C2)CC(C)(C)N1,-5.84% [at 19 µM]
9,CC1(C)O[C@H]2CC(=O)OC[C@]23[C@H]2CC[C@@]4(C)[C@H](c5ccoc5)OC(=O)[C@H]5O[C@]54[C@]2(C)C(=O)C[C@@H]13,-0.129% [at 42.5 µM]
10,Cc1c(Cl)cccc1Cl,-0.922%
11,CCCCCCCCCCCCCCC(=O)NC(CO)CCCCCCCCCCCCCC (stereo not given),0.732%
12,CCCCCCCCCOC(=O)c1ccccc1C(=O)OCCCCCCCCC,-1.8%
13,CC(=O)CCC1=C(C)CCCC1(C)C,-5.67%
14,Cc1c(C(=O)c2c[nH]n(C)c2=O)ccc(S(C)(=O)=O)c1C1=NOCC1,2.82% [at 42.5 µM]
15,CO[Si](CCCn1c(=O)n(CCC[Si](OC)(OC)OC)c(=O)n(CCC[Si](OC)(OC)OC)c1=O)(OC)OC,2.56% [at 42.5 µM]
16,CCCCCCCCCCOC(C)=O,2.38%
17,COc1cc2c(cc1OC)CN(C(=O)[C@H](C)N[C@@H](CCc1ccccc1)C(=O)O)[C@H](C(=O)O)C2,4.82% [at 42.5 µM]
18,O=Cc1cc2ccccc2o1,6.14%
19,OC1(c2ccc(Cl)cc2)CCNCC1,-13.2% [at 42.5 µM]
20,O=C(CN1CCNCC1)NC1CCCCC1,-1.54% [at 42.5 µM]

row,Structure (SMILES),"viability change, negative = cytotoxic"
1,O=C(O)CSCC(=O)NC1CCSC1=O (stereo not given),-1.11% [at 42.5 µM]
2,Cc1ccnc(N)c1,9.09%
3,CCCCCCCCCCCCCCCCCC#N,0.296%
4,O=S(=O)(O)c1ccc2c(N=Nc3ccc(S(=O)(=O)O)c4ccccc34)c(O)c(S(=O)(=O)O)cc2c1,-12.4% [at 8.39 µM]
5,Cc1cc(C)c(C(=O)O)c(C)c1,1.36%
6,Cn1c(=O)c2c(ncn2CCO)n(C)c1=O,-0.22% [at 42.5 µM]
7,C=CCCCCCCCCC(=O)OCCCC,-3.48%
8,CC(C)NC(=O)c1ccc(C=O)cc1,-0.0301% [at 42.5 µM]
9,COc1cc2c(cc1OC)C(=O)C(CC1CCN(Cc3ccccc3)CC1)C2 (stereo not given),-1.45% [at 42.5 µM]
10,CC(C)c1ccc(C=O)cc1,2.45%
11,CCOCCOCC,0.4%
12,CC(C)OC(=O)OCOP(=O)(CO[C@H](C)Cn1cnc2c(N)ncnc21)OCOC(=O)OC(C)C,-11.1% [at 42.5 µM]
13,CN1C[C@@H]2C[C@H]1CN2c1cc2c(cc1F)c(=O)c(C(=O)O)cn2C1CC1,0.743% [at 19 µM]
14,CC(=O)C(C)O (stereo not given),-3.19%
15,CO/N=C(/C(=O)N[C@@H]1C(=O)N2C(C(=O)[O-])=C(C[n+]3ccn4ncccc43)CS[C@H]12)c1nsc(N)n1,2.48% [at 42.5 µM]
16,C/C(=C1\CCOC(=O)S1)N(C=O)Cc1cnc(C)nc1N,0.757% [at 42.5 µM]
17,CC/C=C\CCOC(=O)c1ccccc1O,2.27%
18,Nc1nc(-c2ccccc2)c(Br)c(=O)[nH]1,3.28% [at 42.5 µM]
19,CC1=C(C(=O)O)N2C(=O)[C@@H](NC(=O)[C@H](N)C3=CCC=CC3)[C@H]2SC1,0.813% [at 42.5 µM]
20,CCCCCC/C=C/C(=O)OC,-3.88%
